Assay results taken from PubChem BioAssay.
Active and inactive are the calls of the source.

Legend:
[1] = small-molecule microarray binders of probe aShh, primary screen, biochemical, biotinylated probe, 635/667 nm fluorescence (AID 1114); settings: higher = more signal;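 note: probe is biotin-labelled aShh protein from a stem cell growth factor screen; measures binding of labelled protein to compounds printed on the slide; score merges feature fluorescence at 667 nm with signal-to-noise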
[2] = small-molecule microarray binders of probe aNog, primary screen, biochemical, biotinylated probe, 635/667 nm fluorescence (AID 1115); settings: higher = more signal;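 note: probe is biotinylated aNog protein used at 0.15 µg/mL for 1 h at 4 C; z-score combines 667 nm fluorescence of each spot with its signal to noise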
[3] = molecular target: Torsin-1A-interacting protein 1 (Homo sapiens) (UniProt Q5JTV8); test: LAP1 binders from COS7 cell lysate, primary screen, small-molecule microarray, 635/667 nm fluorescence (AID 1116); settings: COS7-hLAP1 lysate binding, 635 nm fluorescence, higher = more signal
Torsin-1A-interacting protein 1 (Homo sapiens), sequence (Q5JTV8 whole entry, looked up): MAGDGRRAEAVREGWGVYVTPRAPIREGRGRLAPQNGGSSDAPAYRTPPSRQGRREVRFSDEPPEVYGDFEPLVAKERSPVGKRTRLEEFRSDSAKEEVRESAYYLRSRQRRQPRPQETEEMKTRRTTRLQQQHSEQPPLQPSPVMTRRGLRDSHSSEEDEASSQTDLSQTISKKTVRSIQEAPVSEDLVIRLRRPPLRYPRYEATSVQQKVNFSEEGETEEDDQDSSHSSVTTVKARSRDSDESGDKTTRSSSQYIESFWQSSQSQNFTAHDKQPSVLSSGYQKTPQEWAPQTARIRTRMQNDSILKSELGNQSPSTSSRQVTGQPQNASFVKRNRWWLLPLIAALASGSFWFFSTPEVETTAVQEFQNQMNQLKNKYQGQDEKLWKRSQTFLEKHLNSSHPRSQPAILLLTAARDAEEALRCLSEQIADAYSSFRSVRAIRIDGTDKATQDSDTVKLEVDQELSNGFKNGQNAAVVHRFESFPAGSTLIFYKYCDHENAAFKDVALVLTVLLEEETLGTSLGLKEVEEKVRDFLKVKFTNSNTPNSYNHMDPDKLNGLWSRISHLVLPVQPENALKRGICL

Albumin (Bos taurus) = Albumin (Bos taurus) (UniProt P02769); test: bovine serum albumin binders on microarray, profiling panel, artefact control for SMM control protein annotation, biochemical, small-molecule microarray, Alexa647 label, 635/667 nm fluorescence (AID 1118); settings: BSA-A647 binding, fluorescence 635 nm, higher = more signal;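 note: score merges 667 nm emission intensity and signal-to-noise per printed compound spot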
Albumin (Bos taurus), sequence (P02769 whole entry, looked up): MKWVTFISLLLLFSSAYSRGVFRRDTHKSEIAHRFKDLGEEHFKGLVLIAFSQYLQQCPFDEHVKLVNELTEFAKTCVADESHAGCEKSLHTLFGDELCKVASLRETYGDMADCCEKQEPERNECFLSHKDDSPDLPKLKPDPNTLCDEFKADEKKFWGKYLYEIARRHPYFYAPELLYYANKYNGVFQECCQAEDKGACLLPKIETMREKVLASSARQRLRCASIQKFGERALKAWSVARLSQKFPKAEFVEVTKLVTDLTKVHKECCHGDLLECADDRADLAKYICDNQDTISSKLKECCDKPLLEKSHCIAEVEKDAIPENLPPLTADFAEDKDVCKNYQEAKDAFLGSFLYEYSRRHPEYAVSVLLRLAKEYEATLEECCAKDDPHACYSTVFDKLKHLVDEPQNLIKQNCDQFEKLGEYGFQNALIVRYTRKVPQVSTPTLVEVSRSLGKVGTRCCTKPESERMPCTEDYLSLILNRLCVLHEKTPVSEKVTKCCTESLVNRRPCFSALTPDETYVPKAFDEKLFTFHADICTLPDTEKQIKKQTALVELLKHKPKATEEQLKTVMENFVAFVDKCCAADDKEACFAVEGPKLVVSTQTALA

[4] = small-molecule microarray binders of probe aXIP, primary screen, biochemical, NeuroSMM set, 635/667 nm fluorescence (AID 1119); settings: higher = more signal, called active from +8 up or from −8 down;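 note: probe is the protein aXip251-270 applied at 1 µg/mL to compound-printed slides; binding of probe to printed compounds measured as 667 nm fluorescence plus signal to noise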
[5] = small-molecule binders of probe aNOTCH3, primary screen, biochemical, small-molecule microarray, 635/667 nm fluorescence (AID 1120); settings: higher = more signal;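 note: probe is a biotin-tagged antibody raised against NOTCH3 rather than NOTCH3 protein; score merges spot fluorescence near 667 nm with spot signal to noise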
[6] = small-molecule binders of probe aNOTCH2, primary screen, biochemical, small-molecule microarray, 635/667 nm fluorescence (AID 1121); settings: higher = more signal;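 note: score merges feature fluorescence read at 667 nm with its signal to noise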
[7] = molecular target: Carbonic anhydrase 2 (Homo sapiens) (UniProt P00918); test: CAII small-molecule binders, profiling panel, biochemical, small-molecule microarray, Alexa647-labelled CAII (AID 1122); settings: CAII-A647 binding fluorescence, higher = more signal
[8] = COS7 lysate on small-molecule microarray, probe aHis, 635 nm (AID 1123); settings: COS7 cell lysate, fluorescence, higher = more signal;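 note: z-score combines 667nm fluorescence intensity with signal-to-noise per printed compound spot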
[9] = compound binding in COS7 lysate, probe aLAP1, primary screen, cell lysate, small-molecule microarray (AID 1124); settings: probe aLAP1, fluorescence, higher = more signal;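 note: lysate comes from COS7 cells expressing LAP1 and is applied at 0.3 µg/mL; score merges spot fluorescence near 667 nm with signal-to-noise over triplicate slides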
Sam68 (KHDRBS1) = test: Sam68 small-molecule binders, primary screen, biochemical, small-molecule microarray, 635 nm fluorescence (AID 1125); settings: small-molecule microarray binding, higher = more signal;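 note: score merges 667 nm channel intensity with signal to noise over triplicate slides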
[10] = tested on: Chordin-like protein 2 (CHRDL2); test: CHRDL2 small-molecule binders, primary screen, biochemical, small-molecule microarray, 635 nm fluorescence (AID 1126); settings: small-molecule microarray binding, fluorescence 635 nm; higher = more signal;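 note: printed compound slides probed with Chrdl2 protein at 4 µg/mL for 1 h at 4 C; score merges 667 nm emission intensity with signal to noise over three replicate slides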
[11] = molecular target: Concanavalin-A (Canavalia ensiformis) (UniProt P02866); test: ConA small-molecule binders, primary screen, artefact control for SMM control protein annotation, biochemical, small-molecule microarray, Alexa647 label, 635 nm (AID 1127); settings: ConA-A647 binding fluorescence, higher = more signal;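 note: z combines 667 nm emission intensity with signal-to-noise across three replicate slides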
Concanavalin-A (Canavalia ensiformis), sequence (P02866 whole entry, looked up): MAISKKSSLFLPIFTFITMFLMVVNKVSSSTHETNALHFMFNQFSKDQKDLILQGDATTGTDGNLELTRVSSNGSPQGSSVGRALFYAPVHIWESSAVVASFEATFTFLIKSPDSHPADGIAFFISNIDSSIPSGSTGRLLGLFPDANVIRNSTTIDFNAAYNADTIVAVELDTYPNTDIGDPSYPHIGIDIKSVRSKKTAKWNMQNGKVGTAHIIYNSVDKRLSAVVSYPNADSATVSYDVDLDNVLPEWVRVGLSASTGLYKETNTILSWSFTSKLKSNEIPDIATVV

[12] = anti-His antibody binders, primary screen, artefact control for SMM control protein annotation, biochemical, small-molecule microarray, 635 nm fluorescence (AID 1128); settings: anti-His Alexa647 antibody binding, higher = more signal;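 note: score merges feature fluorescence with signal-to-noise for each printed compound spot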
[13] = tested on: Human papillomavirus type 1a E7 protein (residues 1-88); test: HPV1a E7 small-molecule binders, primary screen, biochemical, small-molecule microarray, residues 1-88, 635 nm (AID 1129); settings: small-molecule microarray binding, fluorescence 635 nm; higher = more signal
[14] = molecular target: Focal adhesion kinase 1 (Homo sapiens) (UniProt Q05397); test: small-molecule microarray binders of FAK, primary screen, biochemical, 635/667 nm fluorescence, BSA, DTT (AID 1130); settings: PTK2 binding, 635 nm fluorescence, higher = more signal;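 note: composite of spot emission at 667 nm and signal to noise over triplicate slides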
Focal adhesion kinase 1 (Homo sapiens), sequence (Q05397 whole entry, looked up): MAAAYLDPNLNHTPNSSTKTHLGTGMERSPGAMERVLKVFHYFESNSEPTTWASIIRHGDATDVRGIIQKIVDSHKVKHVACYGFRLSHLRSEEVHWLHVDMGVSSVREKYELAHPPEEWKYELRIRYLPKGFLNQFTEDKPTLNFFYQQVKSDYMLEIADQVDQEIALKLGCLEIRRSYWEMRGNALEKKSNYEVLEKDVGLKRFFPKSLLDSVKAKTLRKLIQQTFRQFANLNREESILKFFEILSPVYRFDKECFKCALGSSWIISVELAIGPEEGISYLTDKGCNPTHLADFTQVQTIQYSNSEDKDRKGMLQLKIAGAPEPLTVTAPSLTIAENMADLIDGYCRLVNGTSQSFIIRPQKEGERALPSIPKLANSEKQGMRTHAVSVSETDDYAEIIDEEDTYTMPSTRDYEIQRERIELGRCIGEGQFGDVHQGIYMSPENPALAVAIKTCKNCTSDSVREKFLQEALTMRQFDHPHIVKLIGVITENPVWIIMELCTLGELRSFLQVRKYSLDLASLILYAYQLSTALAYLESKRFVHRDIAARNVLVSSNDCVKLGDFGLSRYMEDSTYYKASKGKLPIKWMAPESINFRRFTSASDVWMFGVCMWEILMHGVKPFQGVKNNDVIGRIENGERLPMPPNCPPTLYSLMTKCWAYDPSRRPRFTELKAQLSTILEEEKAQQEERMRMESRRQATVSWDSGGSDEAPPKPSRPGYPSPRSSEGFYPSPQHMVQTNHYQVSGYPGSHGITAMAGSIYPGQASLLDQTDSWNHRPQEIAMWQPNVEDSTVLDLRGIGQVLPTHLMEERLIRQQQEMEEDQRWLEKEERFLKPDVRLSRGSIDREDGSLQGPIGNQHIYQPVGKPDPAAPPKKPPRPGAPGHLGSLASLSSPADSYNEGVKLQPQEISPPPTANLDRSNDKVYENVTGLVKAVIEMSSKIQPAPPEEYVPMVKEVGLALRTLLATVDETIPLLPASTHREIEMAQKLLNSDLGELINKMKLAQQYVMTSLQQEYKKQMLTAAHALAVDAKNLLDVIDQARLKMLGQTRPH

[15] = tested on: Fibrinogen (Alexa647-labelled); test: fibrinogen binders on compound microarrays, profiling panel, artefact control for SMM control-protein annotation, biochemical, small-molecule microarray, 635/667 nm fluorescence (AID 1131); settings: fibrinogen-A647 binding fluorescence, higher = more signal;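 note: z-score merges 667 nm fluorescence with per-spot signal-to-noise over triplicate slides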
[16] = molecular target: Follistatin (Homo sapiens) (UniProt P19883); test: follistatin binders on small-molecule microarrays, primary screen, biochemical, small-molecule microarray, 635/667 nm fluorescence (AID 1132); settings: FST binding, 635 nm fluorescence, higher = more signal
Follistatin (Homo sapiens), sequence (P19883 whole entry, looked up): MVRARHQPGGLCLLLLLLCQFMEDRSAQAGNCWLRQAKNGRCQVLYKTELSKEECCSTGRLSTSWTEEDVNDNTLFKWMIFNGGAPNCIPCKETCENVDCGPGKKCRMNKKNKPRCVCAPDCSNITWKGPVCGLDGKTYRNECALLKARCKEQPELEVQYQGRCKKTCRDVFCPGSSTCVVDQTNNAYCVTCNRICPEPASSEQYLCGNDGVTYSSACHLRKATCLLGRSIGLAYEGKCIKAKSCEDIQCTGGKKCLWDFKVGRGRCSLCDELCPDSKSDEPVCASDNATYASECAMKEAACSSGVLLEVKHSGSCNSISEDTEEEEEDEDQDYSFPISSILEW

[17] = molecular target: Fibroblast growth factor 2 (Homo sapiens) (UniProt P09038); test: FGF2 binders on small-molecule microarrays, primary screen, biochemical, small-molecule microarray, 635/667 nm fluorescence (AID 1133); settings: small-molecule microarray binding, FGF2, fluorescence 635/667; higher = more signal
Fibroblast growth factor 2 (Homo sapiens), sequence (P09038 whole entry, looked up): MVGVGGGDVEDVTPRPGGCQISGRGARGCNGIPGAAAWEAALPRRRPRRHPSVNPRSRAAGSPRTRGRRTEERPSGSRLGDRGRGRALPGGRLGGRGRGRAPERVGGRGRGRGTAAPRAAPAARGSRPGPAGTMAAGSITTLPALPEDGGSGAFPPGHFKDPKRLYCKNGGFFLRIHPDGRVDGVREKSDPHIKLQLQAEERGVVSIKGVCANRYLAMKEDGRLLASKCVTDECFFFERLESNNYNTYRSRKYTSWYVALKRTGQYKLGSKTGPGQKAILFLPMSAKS

[18] = mitochondrial membrane potential change in A549 cells, profiling panel, cell-based, JC-1 fluorescence, basal, 24 h, 100 nL (AID 1138); settings: higher = more signal;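 note: A549 lung adenocarcinoma cells under basal conditions with no added stimulus; test concentration not given here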

Row | SMILES | composite z-score [1] | composite z-score [2] | composite z-score [3] | composite z-score (Albumin (Bos taurus)) | composite Z-score [4] | composite z-score [5] | composite z-score [6] | composite z-score [7] | composite z-score [8] | composite z-score [9] | composite z-score (Sam68 (KHDRBS1)) | composite z-score [10] | composite z-score [11] | composite z-score [12] | composite z-score [13] | composite z-score [14] | composite z-score [15] | composite z-score [16] | composite z-score [17] | z-score [18]
1 | Cc1ccc(S[C@]2(C(=O)NCC(C)C)CC(=O)N(C(C)C)[C@@H]2c2ccc(CO)cc2)cc1 | -0.137 | -0.163 | 0.623 | -0.283 | 0.0333 (inactive) | -0.255 | -0.163 | 0.747 | 0.301 | -0.311 | -0.749 | -0.589 | -0.522 | -1.15 | 0.259 | -0.267 | -1.48 | 0.259 | 0.206 | 0.69
2 | [N-]=[N+]=NCc1ccccc1C[C@@]1(C(=O)O)N=C(c2ccc(OCCCO)cc2)O[C@@H]1c1ccccc1 | 0.0469 | 0.767 | 1.75 | 0.433 | 0.114 (inactive) | -0.133 | 0.0278 | 0.658 | 1.53 | 1.48 | 0.782 | -1.24 | 0.933 | 0.822 | 0.998 | 0.829 | 0.808 | 0.322 | -0.41 | 1.34
3 | COCCCNC(=O)[C@@]1(Cc2ccccc2)N=C(c2ccc(OCCCO)cc2)O[C@H]1c1ccccc1N=[N+]=[N-] | 1.02 | 0.805 | 0.948 | 0.765 | -0.597 (inactive) | 0.385 | 0.0538 | 0.405 | 0.877 | 0.516 | 0.846 | -0.297 | 0.0647 | 0.644 | 1.16 | 0.635 | 0.881 | 1.48 | 1.58 | 2.03
4 | C=CC[C@]1(C(=O)N2CCCCC2)COC(c2ccc(OCCCO)cc2)=N1 | -0.138 | 0.179 | 1.01 | 0.837 | -0.216 (inactive) | -0.152 | -0.173 | 0.818 | 2.22 | 0.523 | -0.48 | -0.802 | -1.46 | -1.2 | 0.633 | -0.0161 | -0.236 | -0.465 | -0.453 | 2.27
5 | O=C(O)[C@H]1C[C@H]2C(=O)N[C@@H](Cc3ccccc3)C(=O)N2[C@H]1c1ccc(O)cc1 | -0.0783 | 0.586 | 0.777 | -0.728 | 1.09 (inactive) | -0.0918 | -0.0415 | 0.659 | 1.88 | 0.414 | 1.08 | -0.372 | 0.956 | 1.19 | -0.514 | 0.171 | -0.0232 | 1.26 | 0.677 | 1.2
6 | O=C1O[C@H](c2ccccc2)[C@H](c2ccccc2)N2[C@H]1[C@@H](C(=O)Nc1nc3ccccc3s1)[C@]1(C(=O)Nc3ccc(C#CCCO)cc31)[C@H]2c1ccccc1OCCO | 0.355 | 1.3 | 1.26 | 0.596 | 0.231 (inactive) | 0.0695 | -0.0155 | 0.671 | 2.43 | 0.849 | 1.31 | -0.0204 | 1.18 | 1.42 | 1.2 | 0.705 | 0.89 | 1.09 | 0.479 | -1.93
7 | C=CCC(OC(C)=O)[C@@H]1[C@@H](N(Cc2cccc3ccccc23)C(=O)Cc2ccc(OC)cc2)c2cc(OCCCO)ccc2N1C(=O)Cc1ccc(OC)cc1 (stereo not given in full) | -0.153 | 0.277 | -0.0539 | 0.73 | -0.199 (inactive) | -0.0373 | -0.104 | 0.207 | 0.624 | 0.163 | 0.0025 | 0.0487 | -0.532 | -0.28 | -0.418 | -0.238 | 0.849 | 0.148 | -0.0722 | 0.537
8 | C=CCNC(=O)[C@H]1[C@@H]2C(=O)O[C@@H](c3ccccc3)[C@@H](c3ccccc3)N2[C@@H](c2ccccc2OCCO)[C@]12C(=O)N(C(=O)OCCOC)c1ccc(C#CCCO)cc12 | 0.715 | 1.23 | 0.985 | 0.0097 | 0.433 (inactive) | 0.142 | 0.399 | 0.417 | 1.79 | 0.665 | 1.32 | 1.18 | 1.11 | 1.34 | 1.09 | 1.02 | 0.614 | 1.42 | 1.72 | 1.7
9 | C=C(/C(=C/C[C@H](OC(=O)c1ccncc1)c1cccc(OCCO)c1)c1cc(C(=O)OC)ccc1OC)C(C)C | -0.0035 | 0.0866 | -0.142 | -0.768 | 0.415 (inactive) | -0.16 | -0.12 | 0.47 | 0.239 | 0.11 | 1.12 | -1.23 | 0.505 | -0.538 | 0.101 | 0.72 | -0.188 | -0.0075 | 0.266 | 2
10 | CCOC(=O)C[C@H]1[C@H](OC(=O)Cc2ccc3c(c2)OCO3)[C@@H](NC(=O)c2ccc3ccccc3c2)c2cc(OCCCO)ccc2N1C(=O)c1ccc2ccccc2n1 | -0.0769 | -0.171 | 1.15 | 0.661 | -0.102 (inactive) | 0.0349 | -0.0523 | 0.371 | 0.77 | 0.562 | 0.826 | -0.318 | 0.356 | 0.0303 | 0.731 | -0.339 | 0.774 | 0.197 | 0.334 | 2.55
11 | CO[C@H]1O[C@H](CO)[C@@H](OC(=O)Nc2ccccc2)[C@H](OC(=O)Nc2ccc3c(c2)OCO3)[C@H]1OC(=O)Nc1ccc2c(c1)OCO2 | 0.0898 | 1.19 | 1.51 | 0.06 | 0.219 (inactive) | 0.224 | -0.0289 | 0.599 | 2.14 | 0.294 | 1.29 | -0.494 | 1.18 | 1.75 | 1.19 | 2.04 | 0.172 | 0.612 | -0.0687 | 0.316
12 | [N-]=[N+]=NCc1ccccc1C[C@]1(C(=O)NCc2ccccc2)N=C(c2ccc(OCCCO)cc2)O[C@H]1c1ccccc1 | 0.23 | 0.682 | 1.31 | 0.992 | 0.945 (inactive) | 0.2 | 0.139 | 0.396 | 1.85 | 1.45 | 1.16 | -1.4 | 1.09 | 1.67 | 1.18 | 0.445 | 0.813 | -0.257 | -0.0593 | 0.488
13 | CCCCC(=C=CC[C@@H](O)c1ccc(OCCO)cc1)C[C@@H](O)c1cc(Cl)cc(Cl)c1O | -0.221 | 0.342 | 0.497 | 0.645 | 0.0371 (inactive) | 0.151 | -0.048 | 0.674 | 0.886 | 0.673 | 0.661 | -0.101 | 0.486 | 0.155 | 0.597 | 0.507 | 0.556 | 0.63 | 0.594 | 1.28
14 | CN1C=C(C(=O)OCCS(C)(=O)=O)C(C(=O)OCCS(C)(=O)=O)=CC(CCCO)=CC1c1cccs1 (stereo not given) | -0.0011 | -0.036 | 0.151 | -0.945 | 1.4 (inactive) | -0.132 | -0.0837 | -0.167 | -0.12 | 0.0548 | 1.13 | 0.443 | -0.508 | 0.478 | 0.77 | 0.275 | -0.463 | 0.775 | 0.371 | 3.12
15 | CO[C@H]1O[C@H](CO)[C@@H](OC(=O)Nc2ccccc2)[C@H](OC(=O)Nc2ccccc2-c2ccccc2)[C@H]1OC(=O)Nc1ccccc1-c1ccccc1 | 0.366 | 0.767 | 2.08 | 0.925 | 0.563 (inactive) | -0.0903 | -0.103 | 0.556 | 1.63 | 0.463 | 1.3 | -0.159 | 1.19 | 2.03 | 1.23 | 1.17 | 0.903 | 0.754 | 0.292 | -1.05
16 | CC(C)CNC(=O)[C@@H]1c2ccccc2C(=O)N(Cc2ccc(OC(F)(F)F)cc2)[C@H]1c1ccc(CO)cc1 | -0.0234 | 0.327 | 1.69 | 0.0335 | 0.465 (inactive) | 0.0813 | 0.0081 | 0.572 | 2.36 | 0.0712 | 1.3 | -0.0181 | 1.07 | 1.31 | 1.19 | 1.04 | 0.647 | 1.34 | 1.09 | 0.71
